Screens deposited in PubChem BioAssay by National Center for Advancing Translational Sciences (NCATS).
Rows were chosen to be rich in hits. Some 3.9% of all compounds tested hit in one or more screens of this group.
GALK inh – blocks human galactokinase activity; P51570; Purified GALK, Kinase-Glo residual ATP luminescence; Potency, µM (series often up to 57.5 µM), inactives show at the highest dose activity change, negative = inhibition, hits mostly inhibitors; hit rate 0.007% among 270,000; note: potency is the fitted concentration of half-maximal effect; % is set by controls: 0 for no effect and ±100 for the full control effect
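Quantitative HTS: GALK 5 nM, ATP 35 uM, galactose 100 uM, 1 h room temperature, then luciferase-based ATP detection.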
USP2a block – blocks human ubiquitin-specific protease USP2a. hit rate 0.01% among 330,000. USP2 core, Ub-CHOP2 coupled fluorogenic reporter, 485/531. O75604. Potency, µM (highest dose often 38.3 µM), without a hit: at the highest dose activity change, negative = inhibition, actives largely listed as inhibitors. AID 463254;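 note: potency is the fitted concentration of half-maximal effect; plate controls were DMSO wells for no effect and full inhibition by NEM control for full effect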
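Deubiquitinase activity read as fluorescence (485/531 nm) after Ub-CHOP2 cleavage activates the enterokinase reporter on its substrate; USP2 core 10nM, Ub-CHOP2 and substrate 25nM each, 30min compound preincubation then 60min RT; data normalized to NEM, curves fitted.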
Eya2 inh – Eya2 (human) phosphatase inhibition; Potency, µM (series often up to 76.9 µM), inactives show top-dose activity, negative = inhibition, most hits filed as inhibitors; hit rate 0.006% among 330,000; recombinant Eya2, OMFP fluorescence dephosphorylation (OMFP is methylfluorescein phosphate); O00167; note: potency is the fitted concentration of half-maximal effect; % is set by controls: 0 for no effect and ±100 for the full control effect
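Eya2 (0.2 uM) preincubated 10 min at ambient with compound, then OMFP substrate added at 50 uM; 10 min reaction in 50 mM HEPES pH 7.5, 50 mM NaCl, 5 uM MgCl2, 0.05% BSA, 1 mM DTT. Fluorescence read at Ex 485/Em 525 nm.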
D1 agonist – human D1 receptor agonism. P21728. HEK293 T-REx D1 cells, calcium flux, agonist mode. activation, % at 2 µM. hit rate 1% among 360,000; in the data active = activation above about 30%; note: 0% is about no effect
Target sequence (P21728 whole entry, looked up): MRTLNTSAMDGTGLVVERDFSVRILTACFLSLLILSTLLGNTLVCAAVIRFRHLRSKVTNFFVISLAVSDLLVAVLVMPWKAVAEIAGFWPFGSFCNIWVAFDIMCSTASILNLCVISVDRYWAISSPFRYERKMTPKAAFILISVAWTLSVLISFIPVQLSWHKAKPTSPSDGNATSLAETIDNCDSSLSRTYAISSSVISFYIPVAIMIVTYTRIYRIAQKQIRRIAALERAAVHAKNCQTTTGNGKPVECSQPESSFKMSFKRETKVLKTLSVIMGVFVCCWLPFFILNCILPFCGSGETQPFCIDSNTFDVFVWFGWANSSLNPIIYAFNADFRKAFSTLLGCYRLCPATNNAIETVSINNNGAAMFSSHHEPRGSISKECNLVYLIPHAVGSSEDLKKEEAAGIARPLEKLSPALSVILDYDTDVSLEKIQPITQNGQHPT
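Tetracycline-induced HEK293 TREx D1 cells, force-coupled to calcium signalling, were dye-loaded with a no-wash calcium kit. Compound was pin-added after a 10 s baseline. Fluorescence was read kinetically at 1 cycle/s for 180 s, with calcium rises flagged as agonism.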
D1 PAM – human D1 dopamine receptor positive modulation. HEK293 TREx D1 cells, calcium flux, dopamine EC20 potentiation. potentiation, % at 10 µM. P21728. AID 504651. hit rate 0.036% among 360,000; in the data active = potentiation above about 30%; note: 0% is about no effect
D1 antagonist – blocks dopamine activation of the human D1 receptor; hit rate 3.2% among 360,000; activity change, negative = inhibition, % at 10 µM; HEK293 TREx D1 cells, calcium flux, dopamine EC80; hits give low values; P21728; in the data active = activity change below about -30%; note: % is set by controls: 0 for no effect and ±100 for the full control effect
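Tetracycline-induced HEK293 Trex D1 cells, force-coupled to calcium, dye-loaded; compounds added and read 180 s, then EC80 dopamine added and calcium flux tracked kinetically another 180 s.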
Active calls of the source: *; ? = inconclusive; nt = no result shown. Unless noted, calls come from the whole dose curve; as a rule, active = well fitted inhibition curve with a large enough effect; inconclusive = small, poorly fitted or top-dose-only effect, or effect the other way; inactive = flat fitted curve, though single readings scatter.

SMILES	GALK inh	USP2a block	Eya2 inh	D1 agonist	D1 PAM	D1 antagonist
COc1cc2c(c(OCC(=O)NC(C)C)c1)C(=O)O[C@@H](C)CCCC(=O)CCCCC2	-1%	4%	-16%	0	-7	-33*
O=C(/C=C/c1ccccc1[N+](=O)[O-])N1CCN(c2ccccc2F)CC1	-1%	2%	3%	1	-13	-68*
CCSc1nc2n(n1)C(c1ccc(Cl)cc1Cl)C(C(=O)Nc1ccccc1C)=C(C)N2 (configuration not stated)	nt	nt	nt	0	-5	-34*
CCC1CN(C(=O)Nc2cc(C)ccc2OC)c2cc(Cl)ccc2O1 (configuration not stated)	nt	nt	nt	1	-5	-17
CCOc1ccccc1NC(=O)Cn1c(=O)n(Cc2ccc(C(=O)NCCCOC)cc2)c(=O)c2ccccc21	nt	nt	nt	-2	-2	4
CCS(=O)(=O)c1ncc(Cl)c(C(=O)N2CCN(c3cccc(Cl)c3)CC2)n1	nt	nt	nt	5	-4	-31*
CC(=O)c1nc(N2C(=O)CC(Cc3cccc(C)c3)C2=O)sc1C (configuration not stated)	-3%	1%	4%	4	-5	-53*
Cc1cc(SCC(=O)OCC(=O)NCc2ccc3c(c2)OCO3)c(C)cc1Br	1%	-2%	-2%	14	-2	-38*
O=C1CCCC(NCCCCCCNC2=C([N+](=O)[O-])C(=O)CCC2)=C1[N+](=O)[O-]	0%	-4%	7%	0	-5	-92*
Cc1ccc(-c2nc3scc(CCNS(=O)(=O)c4ccc(Oc5ccccc5)cc4)n3n2)cc1	nt	nt	nt	24	-2	-11
CC[n+]1c(/C=C/Nc2ccccc2)oc2ccc(OC)cc21	4%	4%	-2%	2	-10	-3
CC(NC(=O)c1ccc2c(c1)N(Cc1cccc(F)c1)C(=O)c1ccccc1S2)c1ccccc1 (configuration not stated)	nt	nt	nt	4	-4	7
COc1cccc(-c2nn(-c3ccc(C)cc3)cc2C(=O)N(C)CC(=O)Nc2cccc(F)c2)c1	nt	1%	9%	11	nt	-32*
O=C(NC1CCCCC1)c1ccc(CSc2nc3ccncc3n2Cc2ccccc2)cc1	nt	nt	nt	2	-3	-5
C/C=C/c1ccc(OCCCCN2CCN(CC)CC2)c(OC)c1	4%	2%	3%	0	-3	-33*
C=CCn1c(SCC(=O)NC2CC2)nc2sc(CC)cc2c1=O	-2%	11%	12%	2	-2	-16
COc1cc([N+](=O)[O-])ccc1N/C=C/C(=O)c1cccs1	6%	12%	-5%	42*	-8	-8
CC1=NN(C(N)=S)C(=O)C1N=Nc1ccccc1C(=O)O (configuration not stated)	-7%	4%	11%	2	5	-4
Cc1ccc(S(=O)(=O)NCC2CCC(C(=O)NCc3cccs3)CC2)cc1 (configuration not stated)	4%	0%	-10%	4	-6	-6
N#C/C(=C/c1ccc(Sc2nc3ccccc3[nH]2)o1)c1ccccc1F	-2%	2%	-9%	39*	1	-26
Cc1cccc(N(CC(=O)NC2CCCCC2)C(=O)CCCC(=O)Nc2ccccn2)c1	-4%	2%	-3%	-1	3	2
Oc1ccc(Br)cc1C1C=C(c2ccc3c(c2)OCO3)NC(c2ccc(F)c(Br)c2)N1 (configuration not stated)	nt	nt	nt	19	-3	-24
O=C(C1CC(=O)N(C2CCCC2)C1)N1CCN(c2ccccc2F)CC1 (configuration not stated)	1%	-2%	3%	5	nt	11
Cc1ccc(SCC(=O)OCn2nnc3ccccc3c2=O)cc1C	5%	-1%	4%	10	-3	-33*
CCN(CC)CCNC(=O)Cn1nc(C)c2c(C)n(-c3ccccc3)nc2c1=O	nt	nt	nt	1	-1	6
COc1ccc(CNC(=O)COC(=O)/C=C/c2ccc(Cl)cc2)cc1	4%	0%	3%	-3	2	-1
COc1ccccc1-n1c(C)nc(=O)c(-c2ccccc2)c1C	0%	1%	-8%	1	-2	12
COc1ccc(CNC(=O)C(C)n2c(=O)cc(C)c3c(C)nn(-c4ccccc4)c32)cc1 (configuration not stated)	nt	nt	nt	-1	-6	-54*
